Assay results: the supplement of paper PMC10646978
± gives the standard deviation.

Tests used:
Conditions in all cases: modulator concentration 10 µM
[1] = tested on: RAW-Dual (murine macrophage reporter line); assay: NF-kB reporter (SEAP) activity fold change vs agonist alone; higher = enhanced NF-kB activity
Outline: (§1)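 Overnight stimulation with a PRR agonist followed pre-incubation for 1 hour at 37 °C with compound at 10 μM final. This was done in RAW-Dual murine macrophage reporter cells seeded at 50 000 per well in 384-well plates. NF-κB (SEAP, QUANTI-Blue absorbance at 620 nm) and IRF (Lucia luciferase, QUANTI-Luc luminescence) were read from the supernatant. Each reporter's fold change relative to the mean agonist-only control on the same plate was averaged over replicate plates.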

[2] = tested on: RAW-Dual (murine macrophage reporter line); assay: IRF reporter (Lucia luciferase) activity fold change vs agonist alone; higher = enhanced IRF activity
Outline: as §1

[3] = tested on: RAW-Dual (murine macrophage reporter line); assay: viability score (confluency relative to resting cells, overnight) (fraction); higher = more viable, active = viable (0.7 or more)
Outline: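 RAW-Dual macrophages in 384-well plates were treated overnight with compound at 10 μM final. IncuCyte imaging recorded confluency, and IncuCyte software built two confluency masks across every imaged well. The viability score expresses confluency relative to resting cells and was judged against a cutoff, which a compound met only if both masks exceeded 70% of resting cells.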

[4] = agonist: CpG ODN 1826 0.5 ug/mL

SMILES	NF-kB reporter [1, 4]	NF-kB reporter ([1]; agonist: LPS 0.1 ug/mL)	NF-kB reporter ([1]; agonist: MPLA […])	IRF reporter ([2]; agonist: 3'3'-cGAMP 10 ug/mL)	IRF reporter ([2]; agonist: LPS 0.1 ug/mL)	IRF reporter ([2]; agonist: MPLA […])	viability score [3]
O=C1NC(=O)C(=Cc2ccc(-c3cccc(Cl)c3)o2)S1	0.774 ± 0.36	0.761 ± 0.064	0.776 ± 0.064	0.747 ± 0.032	1.13 ± 0.14	1.2 ± 0.16	0.943 (active)
N#CCCN(C1CCCCC1)S(=O)(=O)c1cccc2nsnc12	1.05 ± 0.083	0.826 ± 0.051	1.73 ± 0.58	0.867 ± 0.048	1.33 ± 0.077	1.28 ± 0.15	1.01 (active)
O=C1C(Cl)=C(N2CCCCC2)C(=O)N1c1ccc(Cl)c(Cl)c1	0.687 ± 0.14	1.07 ± 0.084	1 ± 0.15	0.911 ± 0.047	1.09 ± 0.11	1.22 ± 0.27	1 (active)
CCCCc1nc(C)c(CC(=S)N(C)C)c(=O)n1Cc1ccc(-c2ccccc2-c2nnn[nH]2)cc1	0.589 ± 0.025	0.273 ± 0.022	1.36 ± 0.077	0.0858 ± 0.062	3.7 ± 0.2	8.26 ± 0.79	0.139 (inactive)
Cl.OC(CCN1CCCC1)(c1ccccc1)C1CCCCC1 (configuration not stated)	0.822 ± 0.28	1.13 ± 0.061	1.12 ± 0.088	0.625 ± 0.025	1.07 ± 0.14	1.18 ± 0.26	0.976 (active)
Cc1nnc(C(C)C)n1C1CC2CCC(C1)N2CC[C@H](NC(=O)C1CCC(F)(F)CC1)c1ccccc1 (some centres not stated)	0.928 ± 0.07	1.05 ± 0.069	1.03 ± 0.051	1.08 ± 0.2	0.973 ± 0.087	1.03 ± 0.11	1 (active)
CC(C)(C)C(=O)C(Oc1ccc(Cl)cc1)n1ccnc1 (configuration not stated)	1.3 ± 0.33	0.983 ± 0.33	1.08 ± 0.13	1.07 ± 0.044	1.31 ± 0.36	1.34 ± 0.1	0.892 (active)
Nc1nc(N)c2nc(-c3ccccc3)c(N)nc2n1	0.861 ± 0.15	1.03 ± 0.17	0.891 ± 0.056	0.56 ± 0.017	1.17 ± 0.27	1.18 ± 0.18	0.92 (active)
CSCCC(NC(C)=O)C(=O)N1CCc2nc3ccc(F)cn3c(=O)c2C1 (configuration not stated)	1.05 ± 0.097	1.05 ± 0.088	0.906 ± 0.074	0.97 ± 0.085	1.24 ± 0.15	1.13 ± 0.12	1.01 (active)
CN1CC(=O)N2[C@H](c3ccc4c(c3)OCO4)c3[nH]c4ccccc4c3C[C@@H]2C1=O	0.821 ± 0.2	1.05 ± 0.23	0.976 ± 0.056	0.869 ± 0.026	1.01 ± 0.24	0.922 ± 0.08	0.981 (active)
CN1CCN(c2ccc(C(=O)Nc3n[nH]c4ccc(Cc5cc(F)cc(F)c5)cc34)c(NC3CCOCC3)c2)CC1	0.971 ± 0.043	1.21 ± 0.097	1.87 ± 0.11	0.129 ± 0.0061	0.482 ± 0.14	0.465 ± 0.13	0.947 (active)
CN(C)c1nc(CNS(C)(=O)=O)nc(N2CCOCC2)n1	0.908 ± 0.047	0.916 ± 0.091	1.02 ± 0.071	1.08 ± 0.049	1.07 ± 0.18	1.14 ± 0.38	1.02 (active)
COc1ccc(N2C(=O)C(=Cc3ccc([N+](=O)[O-])s3)SC2=S)cc1	0.879 ± 0.17	1.55 ± 0.14	1.71 ± 0.16	0.439 ± 0.012	1.25 ± 0.23	1.2 ± 0.26	0.9 (active)
CC1=NN(c2ccc(C)cc2)C(=O)C1=Cc1c(C)nn(-c2ccc(C)cc2C)c1O	1.03 ± 0.08	0.922 ± 0.089	1.02 ± 0.096	0.986 ± 0.046	1.21 ± 0.2	1.26 ± 0.19	1.03 (active)
COc1ccc(C=CC(=O)Nc2ccc([N+](=O)[O-])cc2)cc1Br	1.06 ± 0.17	0.991 ± 0.14	0.905 ± 0.11	0.996 ± 0.044	1.28 ± 0.18	1.43 ± 0.42	1.01 (active)
CN1CCC2(CC1)NC(=O)N(CC(=O)N1CCc3ccccc31)C2=O	0.927 ± 0.094	1.14 ± 0.096	0.942 ± 0.11	1.01 ± 0.063	1.18 ± 0.14	1.2 ± 0.1	1.02 (active)
O=C(NN=Cc1c(O)ccc2ccccc12)c1[nH]ncc1I	1.93 ± 0.15	1.24 ± 0.081	1.4 ± 0.063	0.491 ± 0.021	1.32 ± 0.076	1.3 ± 0.094	0.906 (active)
CC(C)Sc1ccc(CC(=O)N2C3C=CCC2CC3)cc1 (configuration not stated)	0.963 ± 0.12	1.03 ± 0.082	1.08 ± 0.1	1 ± 0.1	1.43 ± 0.11	1.38 ± 0.24	0.877 (active)
C(=C\c1ccccc1)/CN1CCN(C(c2ccccc2)c2ccccc2)CC1	1.14 ± 0.16	0.957 ± 0.37	0.989 ± 0.065	0.828 ± 0.028	1.23 ± 0.44	1.33 ± 0.1	0.979 (active)
O=[N+]([O-])c1ccc2nc(S)sc2c1	0.847 ± 0.068	1.11 ± 0.15	1.11 ± 0.027	0.82 ± 0.082	0.986 ± 0.12	1.03 ± 0.15	0.992 (active)
CC(N)C12CC3CC(CC(C3)C1)C2.Cl (configuration not stated)	0.598 ± 0.14	1.07 ± 0.12	1.04 ± 0.068	0.919 ± 0.033	0.899 ± 0.1	0.966 ± 0.27	0.543 (inactive)
CN1CCN(C(c2ccccc2)c2ccccc2)CC1.Cl.Cl	0.727 ± 0.12	0.833 ± 0.21	0.89 ± 0.05	0.701 ± 0.023	1.25 ± 0.29	1.03 ± 0.084	0.985 (active)
COc1cc2c(cc1OC)C1C(=O)c3ccc4c(c3OC1CO2)CCC(C)(C)O4 (configuration not stated)	0.91 ± 0.073	1.02 ± 0.075	1.67 ± 0.16	0.824 ± 0.026	1.52 ± 0.24	1.75 ± 0.36	1.02 (active)
COc1cccc(-c2nnc(NC(=O)C3CC3)o2)c1	1.21 ± 0.071	0.987 ± 0.096	0.999 ± 0.037	0.95 ± 0.055	1.04 ± 0.057	1.11 ± 0.12	1 (active)
Cc1ccc(C(=O)NC(=Cc2cccc3ccccc23)C(=O)N2CCCC2)cc1	0.957 ± 0.075	1.03 ± 0.067	0.974 ± 0.086	0.966 ± 0.042	1.31 ± 0.23	1.15 ± 0.22	1.01 (active)
CCC(=O)N(CCC(c1ccccc1OC)C1CCOC(C)(C)C1)Cc1ccc(OC)cc1 (configuration not stated)	0.907 ± 0.072	0.986 ± 0.059	0.938 ± 0.056	1.04 ± 0.055	1.23 ± 0.29	1.04 ± 0.088	1.01 (active)
